Our source for the growth inhibition values is PubChem BioAssay (NCI).

Where “and” joins values, the source holds several entries; their conditions need not be identical. Equal entries are not always repeated. Compounds without any hit were thinned out: in the full panel of roughly 79,000, 15% have a hit. Calls of active or inactive are those of the source. Rule as the data show it: active = growth inhibition above about 70%; inactive = the rest.

The test can be described thus: NCI Yeast Anticancer Drug Screen. Data for the mlh1 rad18 strain (AID 175). The settings on record: S. cerevisiae mlh1 rad18 strain growth inhibition, hits give high values; at 50.0 µM unless noted. An outline of the steps: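 Inhibition values reflect reduced growth of mutant yeast versus vehicle-treated controls following compound exposure; the mutations affect DNA damage repair.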
As to `COC(=O)c1cccc(C(=O)OC)c1`, the growth inhibition was 3.75% (inactive) and 15.4% (inactive).
The figure for `CC1=C(C)C(C#N)(C(=O)CBr)C(=N)O1` (stereo not given) is 68.2% (inactive); for `c1ccc2c(c1)ccc1c[n+]3ccccc3cc12` it is 61.9% (inactive); for `CN(C)c1c2ccccc2c(NC=O)c2ccccc12` it is 9% (inactive).
The result for `CNS(=O)(=O)c1ccc(C)c(C)c1` reads 12.7% (inactive).
